From PubChem BioAssay AID1730 (National Center for Advancing Translational Sciences (NCATS), 2009)
Results filed as inconclusive are left out. Activity calls are given as the source filed them. Calls come from the whole dose curve; as a rule, active = well fitted inhibition curve with a large enough effect; inconclusive = small, poorly fitted or top-dose-only effect; inactive = no such curve, though single readings can be large or run the other way.

Experiment: Counterscreen Assay for Inhibitors of the ERK Signaling Pathway using a Homogeneous Screening Assay
Text: qHTS Assay for Inhibitors of the ERK Signaling Pathway using a Homogeneous Screening Assay
NIH Chemical Genomics Center [NCGC]
NIH Molecular Libraries Screening Centers Network [MLSCN]
Assay Submitter (PI): Dr. Wei Zheng, NCGC/NIH
The Ras/extracellular-signal-regulated kinase (ERK) mitogen activated protein (MAP) kinase signaling pathway (ERK1/2 cascade) plays is a key role in transmitting signals from the cell surface to the nucleus (Nishida and Gotoh 1993; Chang and Karin, 2001). The cascade is initiated by the small G-protein Ras, which recruits Raf […], where activation occurs. Alternatively, this pathway can be activated by elevating intracellular cAMP.
Activation of the ERK pathway is essential in increased cell division and cell survival. Sustained and constitutive activation of the ERK pathway, however, has been linked to uncontrolled cell proliferation, increased cell survival, and tumor progression. Thus, the ERK has been as an attractive target for cancer chemotherapy in the past few years (Sebolt-Leopold and Herrera, 2004). […]
Biotinylated rabbit IgG was used to perform a counter-screen in the context of an AlphaScreen assay kit provided by PerkinElmer. […] AC50 values were determined from concentration-response data modeled with the standard Hill equation. […]
(10) Detect the assay plate in an EnVision plate reader (PerkinElmer) using the AlphaScreen detection mode. […]

| Compound | outcome |
| --- | --- |
| O=C1NC(=O)C(=Cc2ccccc2Oc2ccc(F)cc2)C(=O)N1 | inactive |
| CCN1C(=O)NC(=O)/C(=C/c2cc(C)n(-c3sc(C)c(C)c3C#N)c2C)C1=O | inactive |
